Shown are actives, neighbours in structure and some others; about 19% of the full set was active somewhere.
HT1080 IDH1KD tx = kills HT-1080 cells with IDH1 knockdown; HT-1080 IDH1 knockdown viability, ATP luminescence, 48 h; Potency, µM (highest dose often 46.1 µM), actives largely listed as cytotoxic; 2% of 360,000 active; AID 686971
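Knockdown cells (IDH1KD HT-1080) received compounds 2 h after plating at 750 cells/well and were kept 48 h at 37 °C in 5% FBS RPMI. A CellTiter-Glo luminescence read gave % activity for curve fitting.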
TDP1 cell CPT = growth inhibition of DT40 Tdp1-/-;hTDP1 cells with camptothecin (screen for TDP1 inhibitors) | chicken DT40 Tdp1-/-;hTDP1 cells + 20 nM CPT, ATP luminescence, 48 h | Potency, µM (series often up to 46.2 µM), actives largely listed as inhibitors | 12% of 420,000 active | AID 686979; further: nearly all actives have a fitted effect of over 55% in size
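Chicken DT40 Tdp1-/- cells complemented with human TDP1, 400 cells/well, exposed to compounds plus 20 nM camptothecin for at least 48 h at 37 C; viability read as ATP content by CellTiter-Glo luminescence.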
HT1080-NT tox = kills 2HG-producing HT-1080-NT fibrosarcoma cells; AID 686970; HT-1080-NT fibrosarcoma viability, CellTiter-Glo ATP luminescence, 48 h; Potency, µM (titrated, usually from 46.1 µM), most hits filed as cytotoxic; 1.6% of 360,000 active;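 further: NT is the 2HG producing partner of a matched IDH1 knockdown line; nearly all actives have a fitted effect of over 55% in size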
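HT-1080-NT fibrosarcoma cells (2HG-overproducing), 750 cells/well in RPMI with 5% FBS, dosed after 2 h and incubated 48 h at 37C. CellTiter-Glo luminescence normalized to DMSO and no-cell wells; concentration-response curves fitted and classed.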
KB-V1 cytotox = KB-V1 MDR subline cytotoxicity; KB-V1 MDR cells viability, CellTiter-Glo, 72 h; Potency, µM (series often up to 46.1 µM), actives largely listed as cytotoxic; 3.4% of 400,000 active; AID 1347076; further: nearly all actives have a fitted effect of over 60% in size
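Cells of the MDR subline KB-V1 are plated, dosed with compound at multiple concentrations, and incubated 72 h at 37 degrees C; CellTiter-Glo is then added and luminescence read after 10 min.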
DT40 TDP1 no CPT = qHTS for Inhibitors of human tyrosyl-DNA phosphodiesterase 1 (TDP1): qHTS in cells in absence of CPT; DT40 Tdp1-/- hTDP1 cells, no CPT, ATP luminescence, 48 h; Potency, µM (titrated, usually from 46.2 µM), hits mostly inhibitors; 15% of 420,000 active; further: nearly all actives have a fitted effect of over 55% in size
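A cellular qHTS used chicken DT40 cells lacking endogenous Tdp1 but carrying stably transfected human TDP1. Compounds were applied without camptothecin, and cell growth kinetics were judged by ATP-dependent luminescence after ≥48 hr.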
KB-3-1 tox = KB-3-1 parental cell cytotoxicity; KB-3-1 viability, CellTiter-Glo ATP luminescence, 72 h; Potency, µM (series often up to 46.1 µM), actives largely listed as cytotoxic; 1.4% of 400,000 active; AID 1347075; further: nearly all actives have a fitted effect of over 60% in size
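KB-3-1 cells, DMEM (no phenol red) + 10% FBS; compound by pin transfer, 72 h, 37 °C. Readout: CellTiter-Glo luminescence after 10 min. Data normalized, curve-fitted.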
Each line names hits and unclear results; the compound was inactive in the other large screens. The call rests on the fitted dose curve; in most records, active means well fitted curve in the direction sought with a large enough effect; inconclusive means small, poorly fitted or top-dose-only effect, or another doubt; inactive means no such curve, though single readings can be large; an effect the other way counts as inactive or inconclusive.

Cc1c(C(=O)N2CCCC2)sc2ncnc(NCCCN3CCOCC3)c12	none (no result: HT1080 IDH1KD tx, HT1080-NT tox, KB-V1 cytotox, KB-3-1 tox)
O=C(C[C@H]1C/C=C\CC[C@H](Cc2ccc(F)cc2)C(=O)OCCNC1=O)NCCO	none
COc1ccc(-n2ncc(S(=O)(=O)c3ccccc3)c2-c2ccc(Cl)cc2)cc1	TDP1 cell CPT 26µM, DT40 TDP1 no CPT 21µM, KB-3-1 tox inconclusive
c1ccc(C[C@H]2CN=C(Nc3ccccc3)N2CC2CCCCC2)cc1	TDP1 cell CPT 16µM, HT1080-NT tox inconclusive, DT40 TDP1 no CPT inconclusive
CCOC(=O)C1CCCN(C(=S)Nc2ccc(Nc3ccccc3)cc2)C1 (centres undefined)	TDP1 cell CPT inconclusive, DT40 TDP1 no CPT 23.1µM
Cn1nc(C(C)(C)C)cc1NC(=O)C1(C)CCN1C(=O)Cc1ccc(-c2ccccc2)cc1 (centres undefined)	HT1080 IDH1KD tx inconclusive, TDP1 cell CPT 14.6µM, HT1080-NT tox inconclusive, DT40 TDP1 no CPT 18.4µM
CCCCN(CC)C(=O)C1CCCN(c2ncnc3onc(C)c23)C1 (centres undefined)	TDP1 cell CPT 18.4µM, DT40 TDP1 no CPT 20.6µM (no result: HT1080 IDH1KD tx, HT1080-NT tox)
CC[C@@H](C)[C@H](NC(=O)OC(C)(C)C)c1nnc(S(=O)(=O)Cc2cc(C)ccc2C)o1	HT1080 IDH1KD tx 10.3µM, TDP1 cell CPT 1.3µM, HT1080-NT tox 16.4µM, KB-V1 cytotox inconclusive, DT40 TDP1 no CPT 2.31µM
CC(=O)Oc1ccc(C(=O)Cc2ccc3ccccc3n2)c(O)c1C	none
Cc1ccc(NC(=S)N(CCN(C)C)Cc2cc3cc(C)ccc3[nH]c2=O)cc1	TDP1 cell CPT inconclusive, KB-V1 cytotox 23.1µM, DT40 TDP1 no CPT inconclusive
Cc1ccc(NS(=O)(=O)c2cc3c(cc2C)OCC(=O)N3)cc1C	KB-V1 cytotox inconclusive (no result: HT1080 IDH1KD tx, TDP1 cell CPT, HT1080-NT tox, DT40 TDP1 no CPT)
Cc1ccc2oc(-c3ccc(C)c(NC(=O)C(C)(C)Oc4ccc(Cl)cc4)c3)nc2c1	TDP1 cell CPT inconclusive, DT40 TDP1 no CPT inconclusive (no result: HT1080 IDH1KD tx, HT1080-NT tox)
Cc1cnn(C(=S)NCc2ccco2)c1	TDP1 cell CPT 18.4µM, DT40 TDP1 no CPT inconclusive, KB-3-1 tox inconclusive
Cc1noc(Cn2c(=O)c3ccccc3n(CC(=O)Nc3ccc(F)cc3F)c2=O)n1	TDP1 cell CPT inconclusive (no result: HT1080 IDH1KD tx, HT1080-NT tox)
CC(=O)O[C@H]1C[C@H]2CC[C@@H]3[C@H]4C[C@@H]([N+]5(C)CCCCC5)[C@@H](OC(C)=O)[C@]4(C)CC[C@@H]3[C@@]2(C)C[C@@H]1[N+]1(C)CCCCC1	none (no result: HT1080 IDH1KD tx, HT1080-NT tox, KB-V1 cytotox, KB-3-1 tox)
COc1ccc(-c2cc(-c3nnc(COC(=O)c4ccncc4)o3)c3ccccc3n2)cc1OC	DT40 TDP1 no CPT 9.2µM
Cn1nnnc1SCCCNCc1ccccc1OCc1ccc(F)cc1	TDP1 cell CPT inconclusive, KB-V1 cytotox inconclusive, DT40 TDP1 no CPT inconclusive (no result: HT1080 IDH1KD tx, HT1080-NT tox)
O=C(C[C@H]1C(=O)N(CCc2ccccc2)C[C@@H]1c1ccccc1)Nc1ccccc1	DT40 TDP1 no CPT inconclusive
CC1(C(=O)NS(=O)(=O)Cc2cccc(Cl)c2)CCN1C(=O)C/C=C/c1ccccc1 (centres undefined)	none
CCOC(=O)N1CCN(C(=O)/C(=C/c2ccc(OC)c(OC)c2)NC(=O)c2ccccc2)CC1	none
CCOC(=O)C1=C(CSc2nc(-c3ccccc3)ccc2C#N)OC(N)=C(C#N)C1c1ccccc1 (centres undefined)	TDP1 cell CPT 3.66µM, DT40 TDP1 no CPT 2.91µM
O=C(Nc1ccc(F)c(Cl)c1)c1cc(C2CCCN(C(=O)CCc3ccccc3)C2)on1 (centres undefined)	TDP1 cell CPT inconclusive, DT40 TDP1 no CPT inconclusive
C=C1CCN([C@H](C(=O)O)C(C)C)S(=O)(=O)c2ccccc21	none
COc1ccc(C(C)(NC(C)=O)c2nc(-c3ccc(F)cc3OC)cs2)cc1 (centres undefined)	TDP1 cell CPT 14.6µM, DT40 TDP1 no CPT 13µM
N#CCSc1nnc2sc3ccccc3n12	none
CCOC(=O)C1CCCN(C(=O)c2ccc(-c3ccc([N+](=O)[O-])cc3)o2)C1 (centres undefined)	TDP1 cell CPT 11.6µM, KB-V1 cytotox inconclusive, DT40 TDP1 no CPT 11.6µM
CC(=O)Nc1cc(-c2ccc(N3CCN(C)CC3)cc2)cn2c(-c3ccc(S(C)(=O)=O)cc3)cnc12	TDP1 cell CPT 15µM, DT40 TDP1 no CPT 21µM
COc1ccc(-c2cnc(N)nc2-c2ccc(OCc3ccccc3)cc2O)cc1	HT1080 IDH1KD tx inconclusive, TDP1 cell CPT inconclusive, HT1080-NT tox inconclusive, DT40 TDP1 no CPT inconclusive
